Assay [1] in a line: High-throughput drug toxicity screening in the BPDCN cell line Gen2.2 (AID 1224824; call rule not given here;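 also: cells exposed to compounds for 48 h before reading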). Particulars: Gen2.2 BPDCN cells; at 45.8 µM (top of the series) unless noted. The procedure, abridged: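 Gen2.2 cells, 500 per well in phenol red-free RPMI with 10% FBS, exposed to compounds 48 h at 37 C, 5% CO2; viability by CellTiter-Glo luminescence. Percent activity scaled to DMSO (100%) and 9.2 uM bortezomib final (0%).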

Assay [2] is described as follows: High-throughput drug toxicity screening in the BPDCN cell line Cal-1 (AID 1224825; call rule not given here). Particulars: Cal-1 BPDCN cell viability, qHTS; at 45.8 µM (top of the series) unless noted. The procedure, abridged: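 500 Cal-1 cells/well, RPMI + glutamine + 10% FBS (phenol red-free); cpd added by pin tool; 48 h, 37C, 5% CO2; CTG 15 min RT, lumi read. Normalised: DMSO 100%, bortezomib 9.2 uM 0%.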
A general note: qHTS replaces the single test concentration by a dilution series.

A short description of assay [3]: qHTS assay for measurement of the activity of small molecule inhibitors on Zika virus induced Caspase-3 activity in human iPSC derived neural progenitor cells (hNPCs) (AID 1224857). Also: % of control where 0% means no effect; nearly all actives have a fitted effect of over 65% in size. In a few lines: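 After overnight (16–20 h) culture at 350 cells/well, hNPCs get compound, then ZIKV 2 FFU/cell one hour later. Six hours on, Caspase-Glo 3/7 is added and luminescence measured.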

The nature of assay [4]: qHTS assay for measurement of the activity of small molecule inhibitors on Zika virus induced Caspase-3 activity in human astrocytoma cells (AID 1224859).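 Also: plate controls were ZIKV-infected untreated cells for no effect and uninfected cells for full effect.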 The procedure, abridged:
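Inhibition of Zika-induced caspase-3/7 activity: SNB-19 cells, 1 h compound pretreatment, ZIKV 2 FFU/cell for 6 h at 37 C, Caspase-Glo luminescence read-out.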

Assay [5] can be described thus: qHTS Screen of the MIPE 4.0 Collection Against Ewings Sarcoma (RDES) (AID 1259252). Also: nearly all actives have a fitted effect of over 35% in size. Also: potency is read from the fitted curve at half-maximal effect. In a few lines: (§1)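 CellTiter-Glo luminescence after 48 h compound exposure (titration) gave viability; percent activity used DMSO-treated cells as no inhibition and medium-only wells as full inhibition. Cells grown in RPMI/5% FBS, dosed 4 h post-seeding.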
A short description of assay [6]: qHTS Screen of the MIPE 4.0 Collection Against Ewings Sarcoma (TC71) (AID 1259253). Also: nearly all actives have a fitted effect of over 40% in size. Also: potency is read from the fitted curve at half-maximal effect. The procedure, abridged:
as §1

The nature of assay [7]: qHTS Screen of the MIPE 4.0 Collection Against Ewings Sarcoma (EW8) (AID 1259255). Also: nearly all actives have a fitted effect of over 35% in size. Also: potency is read from the fitted curve at half-maximal effect.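 As to viability: 100% = DMSO-treated cells and 0% = medium-only wells without cells.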 The procedure, abridged: as §1
Assay [8] can be described thus: qHTS Screen of the MIPE 4.0 Collection Against Ewings Sarcoma (TC32) (AID 1259256). Also: nearly all actives have a fitted effect of over 45% in size. Also: potency is read from the fitted curve at half-maximal effect. In a few lines: as §1
A short description of assay [9]: Identifying Small Molecule Inhibitors of Pancreatic Cancer Stem Cells (SN12C, Adherent) (AID 1259358).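 Also: cell survival measured after 48 h of compound exposure.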 Also: potency is read from the fitted curve at half-maximal effect. In a few lines: (§2)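 Cytotoxicity read by CellTiter-Glo luminescence after 48 h compound exposure at 37C; percent activity scaled between DMSO-treated cells and cell-free wells. Spheroid formats used cells pre-formed 14 days in stem cell media on hydrogel.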
A short description of assay [10]: Identifying Small Molecule Inhibitors of Pancreatic Cancer Stem Cells (SN12C, Spheroid) (AID 1259360). Also: potency is read from the fitted curve at half-maximal effect.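 As to viability (% of control): 100% = DMSO-treated cells and 0% = wells without cells.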 Particulars: Potency: SN12C spheroid viability. The procedure, abridged: as §2
Assay [11] in a line: qHTS assay to identify small molecule inhibitors of chordoma cells - UCH-1 (AID 1259355). Also: % is scaled to controls: 0 for no effect and ±100 for the full control effect; nearly all actives have a fitted effect of over 55% in size. In a few lines: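 Seed 800 cells per well; incubate overnight at 37 C, 5% CO2. Add test compounds (15 concentrations), then the auranofin–topoisomerase-agent combination. Incubate 48hr, add CellTiter-Glo, wait 30min, read luminescence.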
Assay [12] is described as follows: qHTS assay to identify small molecule inhibitors of chordoma cells - UCH-2 (AID 1259356). Also: % is scaled to controls: 0 for no effect and ±100 for the full control effect.
Assay [13] is described as follows: P-glycoprotein substrates identified in KB-8-5-11 adenocarcinoma cell line, qHTS therapeutic library screen (AID 1346987). Also: nearly all actives have a fitted effect of over 65% in size. Also: potency is read from the fitted curve at half-maximal effect. In a few lines:
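Steps: plate 500 KB-8-5-11 cells/well in DMEM + 10% FCS (colchicine removed); pin compounds in dose-response; incubate 72 h, 37 degree C, 5% CO2; add CellTiter-Glo, 5 min; read luminescence.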

Assay [14] in a line: Identifying Small Molecule Inhibitors of Pancreatic Cancer Stem Cells (A278, Adherent) (AID 1259361). Also: nearly all actives have a fitted effect of over 35% in size. The procedure, abridged:
as §2

Assay [15] in a line: Identifying Small Molecule Inhibitors of Pancreatic Cancer Stem Cells (Panc1, Adherent) (AID 1259362). Also: potency is read from the fitted curve at half-maximal effect. Particulars: viability. The procedure, abridged: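 After a 4 h attachment period, compounds were pinned into wells and cultures held 48 h under standard incubator conditions. Viability was then measured as CellTiter-Glo luminescence following 10 min at room temperature.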
Assay [16] is described as follows: P-glycoprotein substrates identified in KB-3-1 adenocarcinoma cell line, qHTS therapeutic library screen (AID 1346986). Also: nearly all actives have a fitted effect of over 60% in size. The note with it: KB-3-1 parental cells viability, CellTiter-Glo, 72 h; at 44.5 µM (top of the series). In a few lines: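 Cells seeded 500/well in DMEM/10% FCS; compounds pinned in dose-response; 72 h incubation; CellTiter-Glo added, 5 min, luminescence. KB-8-5-11 run ±tariquidar to test reversal of P-gp resistance.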

The record followed here is PubChem BioAssay (NCATS).

Inconclusive results are not listed. Calls of active or inactive are those of the source. Unless noted, calls follow the shape of the dose curve; as a rule, active = well fitted curve in the direction sought with a large enough effect; inconclusive = small, poorly fitted or top-dose-only effect, or another doubt; inactive = no such curve, though single readings can be large; an effect the other way counts as inactive or inconclusive.

For the compound `Cc1c(-c2ccc(O)cc2)n(Cc2ccc(OCCN3CCCCCC3)cc2)c2ccc(O)cc12`, the cell viability, % of control (lower = more cytotoxic) in assay [1] stood at 158%. In assay [2], the viability (% of control) stood at 121%. The Potency result in assay [3], in assay [4], in assay [5], in assay [6], in assay [7] and in [8] was “inactive” each time. In addition, the Potency entry in assay [9] and in assay [10] was “inactive” in each case.
For the compound `CC(C)(Sc1cc(C(C)(C)C)c(O)c(C(C)(C)C)c1)Sc1cc(C(C)(C)C)c(O)c(C(C)(C)C)c1`, the cell viability, % of control (lower = more cytotoxic) in [1] worked out at 48.3%. For the same compound, the viability (% of control) in assay [2] stood at 45.2%. For the same compound, the Potency result in assay [3], in assay [4], in [7], in assay [11], in [12] and in [13] was “inactive” each time. The Potency in [5] is 2960 nM (active); in [6], 20900 nM (active); in assay [8] it was 9350 nM (active).
As for `O=C(O)c1cccnc1`, in assay [1], the cell viability, % of control (lower = more cytotoxic) amounted to 127%. Moreover, the viability (% of control) in assay [2] turned out to be 87.6%. Also, the Potency entry in assay [3], in assay [4], in assay [5], in [6], in assay [7] and in [8] was “inactive” throughout. The Potency result in assay [11], in assay [12] and in [13] was “inactive” in each case.
As to `O=S(=O)(O)CCS`, in assay [1], the cell viability, % of control (lower = more cytotoxic) came to 25.9%. Besides, in assay [2], the viability (% of control) was found to be 32.1%. The Potency result in assay [3], in assay [4], in assay [5], in assay [6], in assay [7] and in assay [8] was “inactive” in each case. The Potency entry in assay [11], in assay [12] and in assay [13] was “inactive” each time.
As to `CC(C)C[C@H](NC(=O)[C@H](CCc1ccccc1)NC(=O)CN1CCOCC1)C(=O)N[C@@H](Cc1ccccc1)C(=O)N[C@@H](CC(C)C)C(=O)[C@@]1(C)CO1`, the cell viability, % of control (lower = more cytotoxic) in assay [1] stood at 5.77%. The viability (% of control) in assay [2] worked out at 3.67%. The Potency entry in assay [3] and in [4] was “inactive” throughout. In addition, the Potency in assay [5] was 18.7 nM (active); in assay [6] it was 37.2 nM (active); in assay [7], 13.2 nM (active); in assay [8], 14.8 nM (active); in [9], 37.2 nM (active); in assay [10], 37.2 nM (active). For the same compound, the Potency in [15] is 26.4 nM (active); in [13], 9200 nM (active). The IC50 (viability decrease) in [14] was 2.3 nM (active).
`CC(C(=O)O)c1ccc2c(c1)CC(=O)c1ccccc1S2` (stereo not drawn): in [1], the cell viability, % of control (lower = more cytotoxic) amounted to 113%. Also, in [2], the viability (% of control) is 19.4%. Besides, the Potency result in [3], in [4], in assay [5], in [6], in assay [7] and in assay [8] was “inactive” throughout. Moreover, in assay [13], the Potency result is “inactive”. Also, the result in assay [16] was inactive.
For the compound `Nc1[nH]c(=O)ncc1F`, the cell viability, % of control (lower = more cytotoxic) in assay [1] is 87.4%. Moreover, the viability (% of control) in [2] is 22.3%. Also, the Potency result in [3], in [4], in assay [5], in assay [7], in [11] and in [12] was “inactive” each time. The Potency is 18700 nM (active) in [6] and 13200 nM (active) in assay [8].
As to `CC(=O)[C@H]1CC[C@H]2[C@@H]3CC=C4C[C@@H](O)CC[C@]4(C)[C@H]3CC[C@]12C`, the cell viability, % of control (lower = more cytotoxic) in [1] was 106%. Besides, the viability (% of control) in [2] came out at 107%. In addition, the Potency entry in assay [3], in assay [4], in assay [5], in [6], in assay [7] and in [8] was “inactive” throughout. Besides, the Potency entry in assay [12] and in assay [13] was “inactive” throughout.
`CN1CCN(c2c(F)cc3c(=O)c(C(=O)O)cn4c3c2OCN4C)CC1`: the cell viability, % of control (lower = more cytotoxic) in assay [1] stood at 170%. In addition, the viability (% of control) in assay [2] is 117%. The Potency entry in assay [3], in assay [4], in assay [5], in assay [6], in assay [7] and in [8] was “inactive” throughout. Besides, the Potency result in assay [11], in assay [12] and in assay [13] was “inactive” in each case. Moreover, in [16], the result was inactive.
